These results are taken from PubChem BioAssay AID1662 (Broad Institute, 2009).

SMILES strings stand for the structures. The campaign covered roughly 300,000 compounds. About 4,000 (1.3%) were called active. This is one part of a sample in which actives are shown more often than they occur.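 How the source made its calls: active means mean replicate score, as percent of positive control median, at least 50; inconclusive means mean below 50 but one replicate at or above 50; inactive means mean and every replicate below 50.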

A short description of this assay: S. pyogenes SKKanGAS growth inhibitors in kanamycin, primary screen, streptokinase expression inhibitor project, SKKanGAS strain, BacTiter-Glo luminescence (AID 1662).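 Further: strain carries kanamycin resistance gene driven by streptokinase promoter and grows in 40 µg/ml kanamycin; loss of luminescence reflects streptokinase promoter inhibition or plain growth inhibition; 0% = median of DMSO wells and 100% = positive control at its reference dose.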 Conditions: 6 h, at 7.5 µM, stronger effect = higher value.
Turning to `CCOc1ccccc1NC(=O)Cn1nnc(C(=O)NCc2cccs2)c1N`, the inhibition was -0.164% (inactive).
As to `Cc1cccc(CSc2nnc(NC(=O)CSc3nnc(C)s3)s2)c1`, the inhibition is 7.83% (inactive).
For the compound `CCOC(=O)C1(CCOc2ccccc2)CCN(Cc2cc(OC)cc(OC)c2)CC1`, the inhibition is -5.86% (inactive).
With `COc1ccc(-n2cnnc2SCC(=O)Nc2cccc([N+](=O)[O-])c2)cc1`, the inhibition is -8.4% (inactive).
The value for `CCN(CC)S(=O)(=O)c1ccc(N2CCOCC2)c(NC(=O)C2CSC3(C)CCC(=O)N23)c1` (stereo unspecified) was 52.3% (active).
Regarding `Cc1ccc2cccc(S(=O)(=O)N3CCN(c4ccccc4F)CC3)c2n1`, the inhibition was -8.1% (inactive).
With `C/[N+]([O-])=C\c1ccc([N+](=O)[O-])o1`, the inhibition was 1.43% (inactive).
`CC(C)Cc1oc(C(=O)O)cc1CN`: the inhibition was 4.13% (inactive).
The value for `COc1ccc(C(=NN)c2ccc(OC)cc2)cc1` was -9.25% (inactive); that for `C[C@H]1[C@H]2c3nc4ccccc4n3C[C@H]1ON2C1CCCCC1` was -3.38% (inactive); that for `Oc1ccc(/C=N/Nc2ccc(C(F)(F)F)cn2)cc1O` was -9.78% (inactive).
For `O=C(NNc1ccccc1Cl)C(O)(c1cccc(C(F)(F)F)c1)c1cccc(C(F)(F)F)c1`, the inhibition was 98.2% (active).
As to `COc1ccc(-n2c(SCC(=O)Nc3ccc4c(c3)OCO4)nnc2C(C)N2CCCCC2)cc1` (stereo unspecified), the inhibition was -5.05% (inactive).
Regarding `CCN(CC)C(=O)CS(=O)CC(=O)Nc1cc(OCCOC)c(Cl)cc1Cl` (stereo unspecified), the inhibition was 0.17% (inactive).
As to `CS(=O)(=O)c1ccc(Cl)c(NC(=O)Nc2ccccc2)c1`, the inhibition was -0.376% (inactive).
`COc1ccc(S(=O)(=O)N2CCCCC2)cc1NC(=O)c1cc([N+](=O)[O-])ccc1N1CCOCC1`: the inhibition was 12.2% (inactive).
For the compound `Cc1ccc(C)c(C(C)NC(=O)C2CCCO2)c1` (stereo unspecified), the inhibition was 1.89% (inactive).
The value for `CN(CCO)c1ccc(/C=N/Nc2nncc3ccccc23)cc1` was 68.8% (active); that for `COc1ccccc1OCCNc1cc(N2CCOCC2)ccc1[N+](=O)[O-]` was -5.71% (inactive).
As to `O=C(NCc1ccccc1)C(c1ccco1)N(C(=O)c1csnn1)c1ccccc1F` (stereo unspecified), the inhibition is 1.53% (inactive).
Under `Cc1ccc(C(=O)N/N=C\c2cc(Br)c(Br)o2)cn1` stands 6.13% (inactive); under `CCn1c(NC(=O)c2nn(C)cc2Br)nc2ccccc21`, -1.42% (inactive); under `Oc1ccc2ccccc2c1N=Nc1nccs1`, 106% (active).
Under `CCN1C(=O)[C@H]2[C@@H](c3ccc(-c4ccc(F)cc4)cc3)N[C@@](Cc3ccccc3)(C(=O)OC)[C@H]2C1=O` stands 9.27% (inactive); under `CCCn1c(=N)n(CC(=O)c2ccc(Cl)c(Cl)c2)c2ccccc21`, 2.77% (inactive).
`CCN(CC)S(=O)(=O)c1ccc(N2CCOCC2)c(NC(=O)C2COc3ccccc3O2)c1` (stereo unspecified): the inhibition was 2.77% (inactive).
Under `CN(C)CCCN(C(=O)c1ccc(S(=O)(=O)N2CCCCCC2)cc1)c1nc2cc3c(cc2s1)OCCO3` stands -2.65% (inactive).
On to `CN(C(=O)CN1C(=O)NC(C)(CCc2ccccc2)C1=O)c1ccccc1` (stereo unspecified), for which the inhibition is -1.34% (inactive).
Under `Cc1ccc(-c2nc3ccccc3[nH]2)cc1NC(=O)c1sc2ccccc2c1Cl` stands 4.45% (inactive); under `O=[N+]([O-])c1c(NCCO)cc(Sc2nc3ccccc3s2)c2nonc12`, 51.8% (active); under `COc1ccc(C2/C(=C(/O)c3ccc4c(c3)CC(C)O4)C(=O)C(=O)N2Cc2ccncc2)cc1` (stereo unspecified), 1.18% (inactive).
Regarding `Cc1ccc(C)c(NC(=S)NNC(=S)Nc2ccc(C(C)C)cc2)c1`, the inhibition was 51.2% (active).
For `CC(=O)N1CCOc2ccc(S(=O)(=O)N3CCN(c4cccc(C(F)(F)F)c4)CC3)cc21`, the inhibition was 2.46% (inactive).
Take `CC(=O)c1ccc(N2CCN(C(=O)CCNC(=O)Cn3ccc4ccccc4c3=O)CC2)cc1`: the inhibition is 0.0785% (inactive).
Under `O=C1c2ccccc2C(=O)C1c1ccccc1F` stands 0.629% (inactive); under `Cc1ccc(CNC(=O)CCN2C(=O)[C@@H]3Cc4ccccc4CN3C2=O)cc1`, 4.22% (inactive); under `O=C(Nc1ccccc1F)c1ccccc1-c1ccc(C(F)(F)F)cc1`, -10.9% (inactive).
Take `COc1ccccc1CNS(=O)(=O)c1cc2c3c(c1)CCC(=O)N3CCC2`: the inhibition is -8.56% (inactive).
As to `CC(=O)Nc1ccc(NC(=O)CSc2ncnc3c2cnn3Cc2ccccc2)cc1`, the inhibition is 3.94% (inactive).
In the case of `C=C(C)COc1ccc(-c2n[nH]c(C)c2-c2ccccc2)c(O)c1`, the inhibition is 62.3% (active).
The value for `O=C(CN(CC1CCCO1)C(=O)CNS(=O)(=O)c1ccc(Cl)cc1)NCc1ccccc1` (stereo unspecified) was -3.12% (inactive).
`O=[N+]([O-])c1cc(Br)c(O)c(/C=N/Nc2nc3ccccc3s2)c1`: the inhibition was 92% (active).
Consider `Cc1cccc(OCC(=O)NC2CC(C)(C)NC(C)(C)C2)c1`, for which the inhibition is 1.54% (inactive).
Under `Cc1nc(NC(=O)c2ccc3c(c2)OCCO3)ccc1Br` stands -9.44% (inactive); under `Clc1ccc(-c2cc(C3CCNCC3)[nH]n2)c(Cl)c1`, 7.25% (inactive).
The value for `Cc1cccc(OC(=O)c2sc3ncn(C)c(=O)c3c2C)c1` was 82.2% (active).
In the case of `Cn1nc(-c2ccccc2)c(CO)c1Sc1ccccc1`, the inhibition is -5.22% (inactive).
With `CSc1nc2ccc(NC(=O)c3c(F)cccc3F)cc2s1`, the inhibition was -1.79% (inactive).
For `CCOC(=O)c1c(-c2ccccc2)oc2cc(Br)c(O)c(C=O)c12`, the inhibition is 56.9% (active).
For the compound `CCC(c1nnc(SCC(=O)NNC(=O)c2ccccc2)n1Cc1ccccc1)N(C)C` (stereo unspecified), the inhibition was -9.47% (inactive).
With `O=C(c1ccc(OC2CCN(C(=O)c3cccnc3)CC2)cc1)N1CCCCCC1`, the inhibition is -5.73% (inactive).
For `CN(C)CCCN1C(=O)CSC1c1ccc([N+](=O)[O-])cc1` (stereo unspecified), the inhibition was 2.76% (inactive).
As to `CC(=O)Nc1ccc(S(=O)(=O)Nc2nc(-c3ccc(C(C)(C)C)cc3)cs2)cc1`, the inhibition was 0.664% (inactive).
Turning to `CCOc1ccc2nc(NC(=O)c3cc([N+](=O)[O-])ccc3N3CCOCC3)sc2c1`, the inhibition is 50.1% (active).
For `O=C(c1cccs1)C1C(c2ccc(Br)cc2)NC(=S)NC1(O)C(F)(F)F` (stereo unspecified), the inhibition is -1.18% (inactive).
For `CCOC(=O)c1cc2c(=O)n3ccccc3nc2n(CC(C)C)c1=NC(=O)c1c(-c2c(F)cccc2Cl)noc1C`, the inhibition was 18.2% (inactive).
`Cc1noc(NS(=O)(=O)c2ccc(NC(=O)c3oc4ccc(F)cc4c3C)cc2)c1C`: the inhibition was 25.3% (inactive).
Consider `CC(=O)O[C@H]1CC[C@@]2(C)[C@@H](CC[C@@H]3[C@@H]2CC[C@]2(C)[C@@H](C(C)(C)O)C[C@@H]32)C1`, for which the inhibition is 29% (inactive).
For the compound `COc1ccccc1-c1nnc(NC(=O)c2ccc3ncsc3c2)o1`, the inhibition is 20% (inactive).
As to `CN(C)c1nc(=Nc2cccc(Cl)c2)ss1`, the inhibition is 53.2% (active).
As for `O=C(c1cccc(F)c1)N1CCN(c2ccc([N+](=O)[O-])c3cccnc23)CC1`, the inhibition was -4.2% (inactive).

Broadly, the inhibition is the relative decrease from the control value, in per cent.
